Experimental data taken from the supplement of paper PMC10498489.
Among all 2,300 compounds or so, about 330 (14%) showed activity.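 The calls were made as follows: active = median modified Z-score above 1.96; inactive = 1.96 or below.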 Only a sample is shown.

Tested on: HepG2 Srxn1-GFP reporter cells (+30 nM CDDO-Me)
Assay: Srxn1-GFP intensity median modified Z-score relative to plate median; higher = stronger NRF2 / oxidative stress reporter activation, active = hit call of the paper
Conditions: 10 µM; exposure time: 24h
Procedure, shortened: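 HepG2 Srxn1-GFP BAC reporter cells (20,000 per well, 96-well plates) were co-exposed to an NRF2 activator at 30 nM and compound at 10 μM (≤0.1% DMSO) for 24 h in three replicate plates. After formaldehyde fixation and Hoechst staining, confocal images were analysed per cell for cytoplasmic GFP, excluding images with under 100 cells. The value is the median over replicates of the per-plate modified Z-score of GFP intensity. Scaling used 1.4826 × median absolute deviation.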

Srxn1-GFP intensity median modified Z-score, inactive:
CON=C1CN(c2nc3c(cc2F)c(=O)c(C(=O)O)cn3C2CC2)CC1CN (configuration not stated) [euspeclibcmpd871] -0.00523
NC(C(=O)C(O)C(O)CO)C(O)O (configuration not stated) [euspeclibcmpd1661] -0.409
C=CCSCC(N)C(=O)O (configuration not stated) [euspeclibcmpd1339] -0.44
CC(C)COCC(CN(Cc1ccccc1)c1ccccc1)N1CCCC1 (configuration not stated) [euspeclibcmpd972] -0.387
CCC(=O)c1ccc(O)cc1 [euspeclibcmpd1262] 0.156
CN(C)CCCN1c2ccccc2Sc2ccc(Cl)cc21 [euspeclibcmpd59] 0.609
COc1cc(OC)c2c(=O)c(OC)c(-c3ccccc3)oc2c1 [euspeclibcmpd1625] 1.58
COc1ccc2c(c1)c(CC(=O)Nc1nccs1)c(C)n2C(=O)c1ccc(Cl)cc1 1.66
CC(C)(CO)C(=O)C(O)NCCCO (configuration not stated) [euspeclibcmpd2316] -0.0436
CC(C)(CO)C(=O)C(O)NCCCO (configuration not stated) [euspeclibcmpd2342] -0.119
CC(C)(/N=N/C(C)(C)C(=N)N)C(=N)N [euspeclibcmpd1744] -0.295
N=c1ccn([C@H]2CC[C@@H](CO)O2)c(=O)[nH]1 [euspeclibcmpd485] -0.378
CC(=O)O[C@H]1C[C@@H](OC(C)=O)C(C)(C)C2C[C@@H](OC(C)=O)[C@@]3(C)C4=CC(=O)O[C@@H](c5ccoc5)[C@]4(C)CCC3[C@]21C (stereo partly drawn) [euspeclibcmpd1532] 0.0053
Cc1cc2c(s1)N=c1ccccc1=NC2N1CCN(C)CC1 (configuration not stated) [euspeclibcmpd2354] 0.441
CCN(CC)CCOC(=O)c1ccc(N)cc1 [euspeclibcmpd248] -0.882
NC(=O)C1CC2CCCCC2N1c1cc(Cl)c(C(F)(F)F)cc1[N+](=O)[O-] (configuration not stated) 0.587
CN(C)[C@@H]1C(O)=C(C(N)=O)C(=O)[C@@]2(O)C(O)c3c(c(O)c4c(Cl)ccc(O)c4c3O)C[C@@H]12 (some centres not stated) [euspeclibcmpd85] -0.132
CC(=O)OCC(COC(C)=O)OC(C)=O [euspeclibcmpd301] 0.397
COc1ccc(C)cc1CN1CCN(C(c2ccc(F)cc2)c2ccc(F)cc2)CC1 1.38
CC(=O)OCC(=O)[C@@]12N=C(C)O[C@@H]1CC1C3CC=C4CC(=O)C=C[C@]4(C)C3[C@@H](O)C[C@@]12C (some centres not stated) [euspeclibcmpd781] -0.377
CC1CCC2(C(=O)O)CCC3(C)C(=CCC4C5(C)CC(O)C(O)C(C)(CO)C5CCC43C)C2C1C (configuration not stated) [euspeclibcmpd1959] -0.237
O=C(O)[C@]1(O)C[C@@H](O)[C@@H](O)[C@H](O)C1 [euspeclibcmpd1500] -0.119
CC(=O)OCC(=O)[C@@]1(O)CCC2C3CC=C4CC(=O)CC[C@]4(C)[C@@]3(F)[C@@H](O)C[C@@]21C (stereo partly drawn) [euspeclibcmpd127] -0.373
OC[C@@H](O)[C@@H](O[C@@H]1O[C@H](CO)[C@@H](O)[C@H](O)[C@H]1O)[C@H](O)[C@@H](O)CO [euspeclibcmpd2177] -0.452
COC(C)(C)CCC[C@H](C)C=CC=C(C)CC(=O)OC(C)C [euspeclibcmpd1162] 0.521
CC1(C)O[C@@H]2CC3C4CC(F)=C5CC(=O)C=C[C@]5(C)[C@@]4(F)[C@@H](O)C[C@]3(C)[C@]2(C(=O)CO)O1 (some centres not stated) [euspeclibcmpd129] 0.0501
CCCc1nc(C(C)(C)O)c(C(=O)OCc2oc(=O)oc2C)n1Cc1ccc(-c2ccccc2-c2nn[nH]n2)cc1 [euspeclibcmpd716] -0.529
C[C@]12CC[C@@H](O)C[C@H]1CCc1ccccc12 [euspeclibcmpd1508] -0.327
CC(=O)/N=c1\sc(S(N)(=O)=O)nn1C [euspeclibcmpd555] 0.456
COC1=CC(=O)C=C(OC)C1=O [euspeclibcmpd2007] 0.392
CN1CCc2c(c3ccccc3n2Cc2ccccc2)C1 [euspeclibcmpd1060] -0.511
COc1c(O)c(C)c(C=CCCCCCCCCO)c(O)c1OC [euspeclibcmpd1216] -0.228
CCCCC(=O)O[C@H]1CCC2C3CCc4cc(O)ccc4C3CC[C@@]21C (some centres not stated) [euspeclibcmpd117] -0.716
O=C(/C=C/C(=O)Oc1ccccc1C(=O)O)Oc1ccccc1C(=O)O [euspeclibcmpd1772] -0.354
CSCCC(NC(=O)[C@H](Cc1c[nH]c2ccccc12)NC(=O)CCNC(=O)OC(C)(C)C)C(=O)N[C@@H](CC(=O)O)C(=O)N[C@@H](Cc1ccccc1)C(N)=O (some centres not stated) [euspeclibcmpd918] -0.345

Srxn1-GFP intensity median modified Z-score, active:
CCCCCCCCCc1ccc(OCCOCCOCCOCCOCCOCCOCCOCCOCCO)cc1 [euspeclibcmpd736] 18.5
COc1cc(C=CC(=O)CC(=O)C=Cc2ccc(O)c(OC)c2)ccc1O [euspeclibcmpd1307] 23.5
CCCCOc1ccc(C(=O)CCN2CCCCC2)cc1 [euspeclibcmpd107] 3.53
CN1CCN(CC/C=C2\c3ccccc3Sc3ccc(S(=O)(=O)N(C)C)cc32)CC1 [euspeclibcmpd294] 4.72
CC1CCC2[C@@]3(C)C=CC(=O)C(C)(C)C3CC3OC(=O)C(=O)C1[C@]32C (some centres not stated) [euspeclibcmpd1535] 9.38
C/C=C/CC(C)C(O)C1C(=O)NC(CC)C(=O)N(C)CC(=O)N(C)C(CC(C)C)C(=O)NC(C(C)C)C(=O)N(C)C(CC(C)C)C(=O)NC(C)C(=O)NC(C)C(=O)N(C)C(CC(C)C)C(=O)N(C)C(CC(C)C)C(=O)N(C)C(C(C)C)C(=O)N1C (configuration not stated) [euspeclibcmpd445] 8.19
CC(C)(O)c1ccccc1CC[C@@H](SCC1(CC(=O)O)CC1)c1cccc(/C=C/c2ccc3ccc(Cl)cc3n2)c1 [euspeclibcmpd2362] 8.32
